Data from PubChem BioAssay (NCI).
About 79,000 compounds went through this panel and 15% of them were active in at least one assay; those are over-represented in the sample as a whole. The source made the active and inactive calls. No stated cut-off is given here; in the data, active means growth inhibition above about 70%; inactive means the rest.

Legend:
[1] = NCI Yeast Anticancer Drug Screen. Data for the mec2-1 strain (AID 157); settings: S. cerevisiae mec2-1 strain, stronger effect = higher value
Summary of the method: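 Yeast mec2-1 mutant treated with compound. Readout: growth inhibition vs vehicle controls.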

[2] = NCI Yeast Anticancer Drug Screen. Data for the rad14 strain (AID 159);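 further: 0% = growth of vehicle-treated control cultures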; settings: S. cerevisiae rad14 strain growth inhibition, stronger effect = higher value
Summary of the method: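 Yeast cells carrying a defined DNA-repair defect were exposed to compounds, and growth inhibition was calculated relative to vehicle-treated control cultures.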

[3] = NCI Yeast Anticancer Drug Screen. Data for the sgs1 mgt1 strain (AID 161);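 further: 0% = growth of cultures given vehicle only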; settings: S. cerevisiae sgs1 mgt1 strain, stronger effect = higher value
Summary of the method: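 Read-out: growth inhibition vs vehicle controls. Cells: mutant yeast strain deficient in DNA damage repair.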

[4] = NCI Yeast Anticancer Drug Screen. Data for the CLN2oe strain (AID 163);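 further: 0% = growth of vehicle-only control cultures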; settings: S. cerevisiae CLN2oe strain, stronger effect = higher value
Summary of the method: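 Read-out: yeast growth inhibition, expressed relative to vehicle-only controls. The strain bears an engineered cell-cycle alteration.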

[5] = NCI Yeast Anticancer Drug Screen. Data for the cln2 rad14 strain (AID 165);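 further: 0% = growth equal to vehicle treated cultures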; settings: S. cerevisiae cln2 rad14 strain, stronger effect = higher value
Summary of the method: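 cln2 rad14 yeast strain; compound exposure; growth inhibition read vs vehicle controls.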

[6] = NCI Yeast Anticancer Drug Screen. Data for the bub3 strain (AID 167); settings: S. cerevisiae bub3 mutant strain, stronger effect = higher value
Summary of the method: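 Compounds were applied to a genetically altered yeast strain carrying a cell-cycle control defect. Growth inhibition was scored against vehicle-treated controls.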

[7] = NCI Yeast Anticancer Drug Screen. Data for the wt2 strain (AID 169);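 further: 0% = growth of vehicle-treated yeast cultures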; settings: S. cerevisiae wt2 strain growth inhibition, stronger effect = higher value
Summary of the method: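 Read-out: growth inhibition versus vehicle-treated control cultures after compound exposure of the yeast strain.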

[8] = NCI Yeast Anticancer Drug Screen. Data for the mlh1 strain (AID 171);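 further: 0% = growth of vehicle-treated control cultures of the same strain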; settings: S. cerevisiae mlh1 strain growth inhibition, stronger effect = higher value
Summary of the method: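 Read-out: growth inhibition versus vehicle controls. Strain: engineered yeast with a defined DNA repair or cell cycle defect, compound-treated.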

[9] = NCI Yeast Anticancer Drug Screen. Data for the sgs1 strain (AID 173);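 further: 0% = growth of vehicle-only control cultures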; settings: S. cerevisiae sgs1 mutant, stronger effect = higher value
Summary of the method: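 Read-out: yeast growth inhibition relative to vehicle controls, following compound exposure of a strain with a defined DNA repair/cell cycle alteration.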

[10] = NCI Yeast Anticancer Drug Screen. Data for the mlh1 rad18 strain (AID 175); settings: S. cerevisiae mlh1 rad18 strain growth inhibition, stronger effect = higher value
Summary of the method: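 Yeast w/ defined DNA-repair lesions; compound exposure; growth vs vehicle controls → % inhibition.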

[11] = NCI Yeast Anticancer Drug Screen. Data for the rad18 strain (AID 177); settings: S. cerevisiae rad18 mutant growth inhibition, stronger effect = higher value
Summary of the method: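 Readout: growth inhibition vs vehicle controls. Cells: genetically altered yeast strain, DNA repair defect.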

[12] = NCI Yeast Anticancer Drug Screen. Data for the rad52 strain (AID 147);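 further: 0% = growth of vehicle-treated control cultures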; settings: S. cerevisiae rad52 mutant growth inhibition, stronger effect = higher value
Summary of the method: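 Read-out: growth inhibition versus vehicle-treated controls. Cells were a DNA repair-deficient yeast strain treated with compounds.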

[13] = NCI Yeast Anticancer Drug Screen. Data for the wt1 strain (AID 149);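 further: 0% = growth of vehicle-treated wt1 cultures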; settings: S. cerevisiae wt1 strain (SPY 50644) growth inhibition, stronger effect = higher value
Summary of the method: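 Yeast wt1 strain exposed to compounds; growth inhibition measured relative to vehicle-treated controls.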

[14] = NCI Yeast Anticancer Drug Screen. Data for the rad50EPP+ strain (AID 151);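 further: 0% = growth of vehicle-treated control cultures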; settings: S. cerevisiae rad50 mutant strain, stronger effect = higher value
Summary of the method: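 Growth inhibition read against vehicle controls in rad50EPP+ yeast, a strain altered in DNA damage repair, after compound exposure.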

[15] = NCI Yeast Anticancer Drug Screen. Data for the rad50 strain (AID 155);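 further: 0% = growth of vehicle-only cultures of the same strain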; settings: S. cerevisiae rad50 strain growth inhibition, stronger effect = higher value
Summary of the method: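 Yeast carrying a defined DNA repair defect were exposed to test compounds, and growth was compared with vehicle-treated controls to give percent inhibition.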

[16] = at 5.0 µM (retest, dose inferred, filed as 0.5)
[17] = at 50.0 µM (retest, dose inferred, filed as 5.0)

Measured: growth inhibition

O=C1OC2C(O)COC2(OCc2c[nH]c3ccccc23)C1O (stereo unspecified) (tested in a mixture with another compound)
active: [1]; at 100.0 µM 91% | [2]; at 100.0 µM 95% | [6]; at 100.0 µM 92% | [7]; at 100.0 µM 75% | [8]; at 100.0 µM 87% | [9]; at 100.0 µM 92% | [10]; at 50.0 µM 88.9% | [11]; at 100.0 µM 96%
inactive: [2]; at 1.2 µM -2% | [2]; at 3.7 µM 2% | [2]; at 11.0 µM 4% | [2]; at 33.0 µM 30% | [3]; [16] -3% | [3]; [17] 48% | [3]; at 50.0 µM 66.5% | [4]; at 1.2 µM 1% | [4]; at 3.7 µM 1% | [4]; at 11.0 µM 0% | [4]; at 33.0 µM 9% | [4]; at 100.0 µM 54% | [5]; [16] -2% | [5]; [17] 36% | [5]; at 50.0 µM 42.4% | [6]; at 1.2 µM 0% | [6]; at 3.7 µM 3% | [6]; [16] -1% | [6]; at 11.0 µM 3% | [6]; at 33.0 µM 22% | [6]; [17] 46% | [6]; at 50.0 µM 6.5% | [7]; at 1.2 µM -2% | [7]; at 3.7 µM 7% | [7]; at 11.0 µM 0% | [7]; at 33.0 µM 5% | [8]; at 1.2 µM -1% | [8]; at 3.7 µM -2% | [8]; at 11.0 µM -2% | [8]; at 33.0 µM 11% | [9]; at 1.2 µM -1% | [9]; at 3.7 µM 0% | [9]; at 11.0 µM 3% | [9]; at 33.0 µM 43% | [10]; [16] -3% | [10]; [17] 26% | [11]; at 1.2 µM 0% | [11]; at 3.7 µM 2% | [11]; at 11.0 µM 9% | [11]; at 33.0 µM 68%

CC(=O)CC(=O)/C=C/c1cccs1
inactive: [12]; at 1.2 µM -15% | [12]; at 3.7 µM -8% | [12]; at 11.0 µM 6% | [12]; at 33.0 µM 26% | [13]; at 1.2 µM -25% | [13]; at 3.7 µM -23% | [13]; at 11.0 µM -22% | [13]; at 33.0 µM -19% | [13]; at 100.0 µM 59% | [14]; at 1.2 µM 7% | [14]; at 3.7 µM 0% | [14]; at 11.0 µM 33% | [15]; at 1.2 µM -3% | [15]; at 3.7 µM -5% | [15]; at 11.0 µM 18% | [15]; at 50.0 µM 68.7% | [1]; at 1.2 µM -36% | [1]; at 3.7 µM -38% | [1]; at 11.0 µM -21% | [1]; at 33.0 µM 10% | [1]; at 50.0 µM 50% | [2]; at 1.2 µM -12% | [2]; at 3.7 µM -9% | [2]; at 11.0 µM 6% | [2]; at 33.0 µM 8% | [3]; [16] -16% | [3]; [17] 44% | [3]; at 50.0 µM 51.2% | [4]; at 1.2 µM -27% | [4]; at 3.7 µM -30% | [4]; at 11.0 µM -24% | [4]; at 33.0 µM 2% | [4]; at 100.0 µM 38% | [5]; [16] 15% | [5]; at 50.0 µM 32.1% | [6]; at 1.2 µM 2% | [6]; at 3.7 µM -10% | [6]; [16] -1% | [6]; at 11.0 µM -27% | [6]; at 33.0 µM 21% | [6]; [17] 53% | [6]; at 50.0 µM 19% | [7]; at 1.2 µM -17% | [7]; at 3.7 µM -17% | [7]; at 11.0 µM -9% | [7]; at 33.0 µM -10% | [8]; at 1.2 µM -21% | [8]; at 3.7 µM -24% | [8]; at 11.0 µM -1% | [8]; at 33.0 µM 16% | [9]; at 1.2 µM -18% | [9]; at 3.7 µM -8% | [9]; at 11.0 µM 26% | [9]; at 33.0 µM 30% | [10]; at 50.0 µM 64.8% | [11]; at 1.2 µM -20% | [11]; at 3.7 µM -26% | [11]; at 11.0 µM 12% | [11]; at 33.0 µM 20%
active: [12]; at 100.0 µM 86% | [14]; at 33.0 µM 89% | [14]; at 100.0 µM 92% | [15]; [16] 97% | [15]; at 33.0 µM 76% | [15]; [17] 100% | [15]; at 100.0 µM 92% | [1]; [16] 94% | [1]; [17] 99% | [1]; at 100.0 µM 77% | [2]; at 100.0 µM 89% | [5]; [17] 72% | [6]; at 100.0 µM 90% | [7]; at 100.0 µM 84% | [8]; at 100.0 µM 88% | [9]; at 100.0 µM 93% | [10]; [16] 100% | [10]; [17] 100% | [11]; at 100.0 µM 88%
